The source made the active and inactive calls. The calls were made as follows: active = hit-call score of the fitted dose curve at least 0.9, where 1 is the maximum; inactive = score below 0.9.

The AC50 is the midpoint of the concentration-response curve, whichever way the signal moves.

The nature of the assay: CCTE_Shafer_MEA_acute_cross_correlation_HWHM: CCTE's Neural Acute Assay for Cross Correlation at Half Width at Half Maximum, Shafer Lab (AID 2284026). As for the experimental part: CCTE_Shafer_MEA_acute assay is conducted using Axion Biosystems 48 well microelectrode array (MEA) plates and Maestro recording system. Each well of the MEA plate contains a grid of 16 microelectrodes embedded in the culture surface. Electrically active cells, such as neurons, can be cultured over the electrodes, and electrical activity in these cells can be recorded extracellularly. The spontaneous firing of neurons is captured from each electrode on a microsecond timescale providing both temporally and spatially precise data. […] The CCTE_Shafer_MEA_acute assay uses primary cultures of rat cortical neurons. As these cultures mature over time, neural networks develop functional activity and form cohesive networks in which electrical activity can be highly coordinated. Baseline 40-minute recordings are made on days post-plating 13 or 15, followed by a secondary 40-minute recording after chemical exposure.CCTE_Shafer_MEA_acute_cross_correlation_HWHM is a component of the CCTE_Shafer_MEA_acute assay. It measures the distance along the x-axis (phase lag) from the left half maximum height to the center of the cross-correlogram of action potential firing during a recording in a microelectrode array (MEA) using Axion Biosystems Maestro 768 channel amplifier with the AxIS adaptive spike detector. Smaller values indicate a narrower correlogram (greater synchrony). The recordings before and after chemical treatment are used to calculate a percent change in the half width at half maximum of the cross-correlogram in each well.Data from the assay component CCTE_Shafer_MEA_acute_cross_correlation_HWHM was analyzed into 1 assay endpoint. This assay endpoint, CCTE_Shafer_MEA_acute_cross_correlation_HWHM, was analyzed in the negative analysis fitting direction relative to DMSO as the negative control and baseline of activity. Using a type of functional reporter, gain or loss-of-signal activity can be used to understand electrical activity.
Spontaneous activity in the cortical cultures was recorded using an Axion Biosystems Maestro 768 channel amplifier and Axion Integrated Studios (AxIS) v1.8 (or later) software. The amplifier recorded from all channels simultaneously (gain = 1200 x; sampling rate = 12.5 kHz/channel): raw signals were filtered with a Butterworth band-pass filter (300-5000 Hz), which filters out slower local field potentials leaving only fast potentials, i.e., "spikes", arising from extracellular currents associated with action potentials (Pine 2006; Wheeler and Nam 2011). On-line spike detection of filtered signals was conducted with the AxIS adaptive spike detector, using a threshold of 8x the root mean squared (rms) noise on each channel. Any electrodes with rms noise levels greater than 5 uV were grounded (e.g., no data were recorded). Once grounded, an electrode was grounded for the duration of the experiment. All recordings were conducted at 37 C. Wells were deemed usable if on the day of the exposure >/= 10 electrodes were active (defined as >/= 5 spikes/min). On DIV 13 or 15, a minimum of three wells from one cortical culture preparation were treated with each compound (0.03-40 uM). Prior to recording baseline activity, each mwMEA plate was placed in the Maestro at 37 C and allowed to sit for 20 min while firing rates stabilized. Baseline activity (40 min) was recorded before the addition of each compound. An additional 40 min of spontaneous activity was recorded in the presence of each compound. Changes in network parameters relative to baseline were assessed following compound treatment.
Consider `CCOC(=O)c1ccccc1C(=C1C=C(Br)C(=O)C(Br)=C1)c1cc(Br)c(O)c(Br)c1`, for which the AC50 is 11.8 µM (active).
Consider `O=C1CCCN1CCO`, for which the result was inactive.
The same measure, in the same setting: as for `CCCCC(CC)COCC1CO1` (stereo unspecified), the entry is “inactive”; as for `O=C(c1ccc(O)cc1)c1ccc(O)cc1O`, “inactive”; as for `C=C[Si](OC(C)=O)(OC(C)=O)OC(C)=O`, “inactive”.
Still for that read-out and setting: as for `CO[Si](OC)(OC)c1ccccc1`, the entry is “inactive”.
On to `Nc1ccc(N)c(Cl)c1`, for which the molecule was called inactive.
Still for that read-out and setting: as for `CCCCC(CC)COC(=O)c1ccccc1O` (stereo unspecified), the entry is “inactive”.
As to `CN1C(=O)N(C)C(O)C1O` (stereo unspecified), the result was inactive.
On the same count and under the same terms, as for `CCO[Si](C)(OCC)OCC`, the entry is “inactive”.
For the molecule `Nc1ncn([C@@H]2O[C@H](CO)[C@@H](O)[C@H]2O)c(=O)n1`, the AC50 was 7.72 µM (active).

The values above are taken from PubChem BioAssay (EPA / NIEHS).
